Holding throughout (experiment): NCI-60 one-dose screen, 48 h (100 = growth as untreated, 0 = no growth, -100 = all killed)
Holding throughout (conditions): 10 µM unless noted

Assay [1] has as its system NCI-H23 lung.
The subject of assay [2] is NCI-H226 lung.
The test system of assay [3] is NCI-H322M lung.
The subject of assay [4] is HOP-62 NSCLC.
Assay [5] deals with NCI-H460 lung.
For assay [6], the system named is HOP-92 NSCLC.
For assay [7], the system named is A549/ATCC NSCLC.
The test system of assay [8] is 786-0 renal.
Assay [9] concerns COLO 205 colon.
The test system of assay [10] is DU-145 prostate.
For assay [11], the system named is K-562 leukemia.
Assay [12] concerns MALME-3M melanoma.
Assay [13] relates to MDA-MB-231 breast.
Assay [14] has as its system RXF 393 renal.
In assay [15] the test system is SF-268 CNS.
Assay [16] deals with SF-295 CNS.
The subject of assay [17] is SF-539 CNS.
Assay [18] relates to UACC-257 melanoma.
Assay [19] has as its system M14 melanoma.
For assay [20], the system named is NCI-H522 lung.

Drawing on PubChem BioAssay (NCI), this text covers growth for 8 molecules.

The structures appear in SMILES notation. About 83,000 compounds went through this panel and 20% of them were active in at least one assay; those are over-represented in the sample as a whole.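 Growth was measured after 48 h exposure to one concentration of compound in 96-well plates. Values under 10 count as active.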 A number with no mark means an inactive call. Calls of active or inactive are those of the source.

Take `O=C1c2ccccc2-c2ccccc2C1(Cl)Cl`: the growth in [1] is -20.8% (active); in assay [2], 88.4%; in assay [3], 86.7%; in [4], -98% (active); in [5], 4.08% (active); in assay [6] it was -78.4% (active). Besides, the growth was -21.2% (active) in assay [7]; 103% in assay [8]; 92.3% in assay [9]; -90.6% (active) in assay [10]; -15.4% (active) in assay [11]; -99.4% (active) in assay [12]. The growth is -27.5% (active) in [13]; -95.6% (active) in assay [14]; -83.8% (active) in [15]; -91% (active) in [16]; -94.8% (active) in assay [17]; -93% (active) in assay [18]. Further, the growth in assay [19] was -69.6% (active).
As for `Cc1ccc(CSC(=N)N)cc1C`, the growth was 108% in [1]; 104% in assay [2]; 111% in assay [3]; 110% in assay [4]; 109% in assay [5]; 67.4% in assay [6]. The growth in assay [20] was 101%; in [7], 103%; in assay [8], 103%; in assay [9], 107%; in assay [10], 108%; in [12] it was 111%. The growth in assay [13] was 99.2%; in assay [14], 103%; in assay [15] it was 104%; in assay [16], 111%; in [17], 114%; in assay [18], 119%. For the same molecule, in assay [19], the growth was 105%.
On to `CC(C)C(C(=O)NCCN1CCOCC1)N1C(=O)/C(=C/c2ccc(Br)cc2)SC1=S` (stereo unspecified), for which the growth in [1] is 98.4%; in assay [2], 107%; in [3], 100%; in assay [4] it was 104%; in assay [5], 101%; in [6], 104%. Besides, the growth in assay [20] was 95.9%; in assay [7] it was 102%; in [9] it was 111%; in assay [10], 108%; in [11] it was 96%; in assay [12] it was 106%. For the same molecule, the growth was 108% in assay [13]; 125% in [14]; 94.2% in [15]; 102% in assay [16]; 98.6% in assay [17]; 106% in [18]. In addition, the growth in [19] is 90.7%.
Take `Cc1ccc(NS(=O)(=O)c2cc(C)ccc2C)cc1`: the growth was 59.2% in assay [1]; 79.1% in [2]; 88.7% in assay [3]; 49.3% in assay [4]; 14.4% in assay [5]; 39.6% in [6]. The growth in assay [20] was 11.5%; in [7] it was 33.5%; in assay [8] it was 61%; in [9] it was 32.8%; in assay [10] it was 57.9%; in assay [12], 54.1%. Moreover, the growth was 57.4% in assay [13]; 47.6% in [14]; 53.7% in assay [15]; 30.7% in assay [16]; 45.4% in [17]; 73% in [18]. Besides, in assay [19], the growth was 8.87% (active).
For the molecule `CC(=O)Oc1csc(N(C(C)=O)c2cc(C(=O)O)cc(C(=O)O)c2)n1`, the growth was 93.1% in [1]; 101% in assay [2]; 99.8% in assay [3]; 99% in assay [4]; 102% in [5]; 47.3% in assay [6]. The growth in assay [20] was 93.1%; in assay [7] it was 97.1%; in assay [9] it was 99.7%; in [10] it was 97.4%; in [11], 102%; in [12] it was 87.9%. The growth was 89.2% in [13]; 95.8% in assay [14]; 92.9% in assay [15]; 96.4% in assay [16]; 89.6% in assay [17]; 92.8% in assay [18]. Besides, the growth in assay [19] was 84.5%.
With `O=C(c1ccccc1)C1OC1c1ccc([N+](=O)[O-])cc1` (stereo unspecified), the growth in assay [1] is 48.1%; in assay [2], 67.7%; in assay [3] it was 106%; in assay [4], 86.4%; in [5], 84%; in assay [6] it was 61.5%. Also, the growth in assay [7] was 85.6%; in [8], 83.3%; in [9], 112%; in [10] it was 67.9%; in [11], 32.6%; in assay [12], 83.6%. For the same molecule, the growth in [13] is 78.4%; in assay [14] it was 77.8%; in assay [15], 79.2%; in assay [16] it was 97%; in assay [17], 96.5%; in assay [18], 68.1%. Further, the growth in assay [19] was 48.2%.
For the molecule `Cn1c(=O)c2[nH]c(C3CC=CCC3)nc2n(C)c1=O` (stereo unspecified), the growth in [1] was 98.2%; in [2], 103%; in [3], 102%; in [4] it was 90.5%; in assay [5], 109%; in assay [6], 70.1%. Also, the growth is 98% in assay [20]; 106% in assay [7]; 105% in [8]; 97.4% in assay [9]; 101% in assay [10]; 107% in [12]. Also, the growth is 94.6% in assay [13]; 115% in assay [14]; 96% in assay [15]; 89.5% in assay [16]; 116% in assay [18]; 111% in assay [19].
With `CCOC(=O)c1cc(C(=O)c2cc(OC)c(OC)c(OC)c2)n2c1ccc1ccccc12`, the growth in [1] is 50.2%; in assay [2], 64.7%; in assay [3] it was 43.1%; in assay [4], 21.6%; in assay [5], 14.9%; in [6], 39.1%. Also, the growth in [20] is 2.76% (active); in [7], 34.4%; in assay [9] it was -6.61% (active); in [10], 22.1%; in assay [11], 12.3%; in [12] it was 19.9%. The growth in assay [13] is 49.8%; in [14], -9.46% (active); in assay [15], 49.6%; in assay [16], 22.4%; in assay [17] it was -13.4% (active); in assay [18], 63.6%. For the same molecule, in assay [19], the growth was 10.7%.
